Data on six molecules can be found in PubChem BioAssay (NCI).

Molecules are shown by their SMILES. Compounds without any hit were thinned out: in the full panel of roughly 79,000, 15% have a hit. Unmarked numbers belong to inactive results. Activity calls are given as the source filed them. Cut-off read from the data, not from the text of the source: active = growth inhibition above about 70%; inactive = the rest.

The nature of experiment [1]: NCI Yeast Anticancer Drug Screen. Data for the rad50 strain (AID 155).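 Note: 0% = growth of vehicle-only cultures of the same strain.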 The conditions noted are these: S. cerevisiae rad50 strain growth inhibition, hits give high values. Put shortly: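 Inhibition values express reduced yeast growth in compound-treated cultures relative to vehicle-treated controls.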
Experiment [2] can be described thus: NCI Yeast Anticancer Drug Screen. Data for the mec2-1 strain (AID 157). The conditions noted are these: S. cerevisiae mec2-1 strain, hits give high values. Put shortly:
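Mutant yeast (mec2-1) grown with compound; growth inhibition relative to vehicle control reported.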

Experiment [3] in a line: NCI Yeast Anticancer Drug Screen. Data for the sgs1 mgt1 strain (AID 161).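 Note: 0% = growth of cultures given vehicle only.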 The conditions noted are these: S. cerevisiae sgs1 mgt1 strain, hits give high values. The method, boiled down:
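Growth of a repair-deficient yeast mutant was monitored after compound treatment and expressed as inhibition relative to vehicle-treated cultures.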

A short description of experiment [4]: NCI Yeast Anticancer Drug Screen. Data for the cln2 rad14 strain (AID 165).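 Note: 0% = growth equal to vehicle treated cultures.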 The conditions noted are these: S. cerevisiae cln2 rad14 strain, hits give high values. The method, boiled down:
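Readout is yeast growth inhibition versus vehicle-treated controls, using a strain with cln2 and rad14 alterations exposed to compound.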

Experiment [5] is described as follows: NCI Yeast Anticancer Drug Screen. Data for the bub3 strain (AID 167). The conditions noted are these: S. cerevisiae bub3 mutant strain, hits give high values. Put shortly:
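Steps: expose the mutant yeast strain to compound; grow alongside vehicle-treated cultures; measure growth; express inhibition against the vehicle cultures.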

Experiment [6] is described as follows: NCI Yeast Anticancer Drug Screen. Data for the mlh1 rad18 strain (AID 175). The conditions noted are these: S. cerevisiae mlh1 rad18 strain growth inhibition, hits give high values. The method, boiled down: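 Genetically defined yeast (DNA repair-deficient) exposed to compounds; growth inhibition determined relative to vehicle.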
The mark [7] stands for this setting: at 5.0 µM (retest, dose inferred, filed as 0.5).
[8] abbreviates: at 50.0 µM (retest, dose inferred, filed as 5.0).

For `Nc1ccc2c(c1)[nH]c(=O)c1cccc(Cl)c12`, the growth inhibition in experiment [1] (setting [7]) was -32%; in experiment [1] (setting [8]), 89% (active); in experiment [1] (at 50.0 µM), 96.1% (active); in experiment [2] (setting [7]) it was -34%; in experiment [2] (setting [8]), 88% (active); in experiment [2] (at 50.0 µM), 55.3%. In addition, the growth inhibition in experiment [3] (setting [7]) is -39%; in experiment [3] (setting [8]), 80% (active); in experiment [3] (at 50.0 µM), 61.2%; in experiment [4] (setting [7]), -31%; in experiment [4] (setting [8]), 94% (active); in experiment [4] (at 50.0 µM), 63.9%. Further, the growth inhibition in experiment [5] (setting [7]) was -52%; in experiment [5] (setting [8]) it was 90% (active); in experiment [5] (at 50.0 µM) it was 32.5%; in experiment [6] (setting [7]), -40%; in experiment [6] (setting [8]) it was 95% (active); in experiment [6] (at 50.0 µM), 93.1% (active).
`CCCCCCCNCCCCCC`: the growth inhibition in experiment [1] (setting [7]) was 64%; in experiment [1] (setting [8]), 92% (active); in experiment [1] (at 50.0 µM), 67.7%; in experiment [2] (setting [7]) it was 20%; in experiment [2] (setting [8]), 69%; in experiment [2] (at 50.0 µM), 63.8%. The growth inhibition in experiment [3] (setting [7]) is 73% (active); in experiment [3] (setting [8]) it was 93% (active); in experiment [3] (at 50.0 µM) it was 84.7% (active); in experiment [4] (setting [7]), 28%; in experiment [4] (setting [8]), 86% (active); in experiment [4] (at 50.0 µM) it was 68.3%. For the same molecule, the growth inhibition in experiment [5] (setting [7]) is 75% (active); in experiment [5] (setting [8]), 97% (active); in experiment [5] (at 50.0 µM), 67.1%; in experiment [6] (setting [7]), 78% (active); in experiment [6] (setting [8]) it was 94% (active); in experiment [6] (at 50.0 µM), 48.6%.
With `O=C(c1ccco1)N(C(=S)N1CCN(c2ccccn2)CC1)c1ccccc1`, the growth inhibition in experiment [1] (setting [7]) is 3%; in experiment [1] (setting [8]), 76% (active); in experiment [1] (at 50.0 µM), 77.2% (active); in experiment [2] (setting [7]), 8%; in experiment [2] (setting [8]) it was 51%; in experiment [2] (at 50.0 µM), 47.4%. Further, the growth inhibition in experiment [3] (setting [7]) is -1%; in experiment [3] (setting [8]) it was 71% (active); in experiment [3] (at 50.0 µM) it was 63.4%; in experiment [4] (setting [7]) it was 31%; in experiment [4] (setting [8]) it was 53%; in experiment [4] (at 50.0 µM), 36.5%. For the same molecule, the growth inhibition is -2% in experiment [5] (setting [7]); 60% in experiment [5] (setting [8]); 53% in experiment [5] (at 50.0 µM); -2% in experiment [6] (setting [7]); 78% (active) in experiment [6] (setting [8]); 57.4% in experiment [6] (at 50.0 µM).
With `CSc1nc(NN)cc(-c2ccccc2)n1`, the growth inhibition is 0% in experiment [1] (setting [7]); 23% in experiment [1] (setting [8]); 12.5% in experiment [1] (at 50.0 µM); 24% in experiment [2] (setting [7]); 19% in experiment [2] (setting [8]); 50.3% in experiment [2] (at 50.0 µM). Besides, the growth inhibition was 0% in experiment [3] (setting [7]); 57% in experiment [3] (setting [8]); 56.7% in experiment [3] (at 50.0 µM); 2% in experiment [4] (setting [7]); -2% in experiment [4] (setting [8]); 3.1% in experiment [4] (at 50.0 µM). In addition, the growth inhibition in experiment [5] (setting [7]) was -3%; in experiment [5] (setting [8]) it was 68%; in experiment [5] (at 50.0 µM), 81.2% (active); in experiment [6] (setting [7]) it was -1%; in experiment [6] (setting [8]), 54%; in experiment [6] (at 50.0 µM) it was 79.3% (active).
For `CC(=O)Nc1ccc(/S(=N\S(=O)(=O)c2ccc(C)cc2)c2ccc(NC(C)=O)cn2)cc1` (stereo not drawn), the growth inhibition in experiment [1] (setting [7]) is 0%; in experiment [1] (setting [8]), 6%; in experiment [1] (at 50.0 µM) it was 37%; in experiment [2] (setting [7]) it was -2%; in experiment [2] (setting [8]) it was 1%; in experiment [2] (at 50.0 µM), 4.8%. Besides, the growth inhibition is 0% in experiment [3] (setting [7]); 4% in experiment [3] (setting [8]); 0.7% in experiment [3] (at 50.0 µM); -8% in experiment [4] (setting [7]); 3% in experiment [4] (setting [8]); 73.3% (active) in experiment [4] (at 50.0 µM). The growth inhibition in experiment [5] (setting [7]) was -3%; in experiment [5] (setting [8]), 0%; in experiment [5] (at 50.0 µM), -1.75%; in experiment [6] (setting [7]), -2%; in experiment [6] (setting [8]), 7%; in experiment [6] (at 50.0 µM), -15.1%.
Turning to `CC(=O)n1nc2c(c1CC(C)C)C(=O)C(Nc1ccccc1)=CC2=O`, the growth inhibition in experiment [1] (setting [7]) was 1%; in experiment [1] (setting [8]), 100% (active); in experiment [1] (at 50.0 µM) it was 77% (active); in experiment [2] (setting [7]), 1%; in experiment [2] (setting [8]), 100% (active); in experiment [2] (at 50.0 µM), 68.2%. Further, the growth inhibition in experiment [3] (setting [7]) is 1%; in experiment [3] (setting [8]), 100% (active); in experiment [3] (at 50.0 µM), 80.2% (active); in experiment [4] (setting [7]), 6%; in experiment [4] (setting [8]) it was 99% (active); in experiment [4] (at 50.0 µM), 27.9%. Moreover, the growth inhibition in experiment [5] (setting [7]) is -2%; in experiment [5] (setting [8]) it was 99% (active); in experiment [5] (at 50.0 µM) it was 23.2%; in experiment [6] (setting [7]), 1%; in experiment [6] (setting [8]), 99% (active); in experiment [6] (at 50.0 µM) it was 78.3% (active).
